For five compounds, outcome and AC50 results are on record in PubChem BioAssay (EPA / NIEHS).

Results filed as inconclusive are left out. The source made the active and inactive calls. The calls were made as follows: active = hit-call score of the fitted dose curve at least 0.9, where 1 is the maximum; inconclusive = response in the unintended direction; inactive = score below 0.9.

The target in assay [1] is human Ephrin type-B Receptor 2 (EphB2), EPHB2 (gene 2048) (UniProt P29323). The experiment in a line: NVS_ENZ_hEphB2: NovaScreen (NVS) Enzymatic Assay for human Ephrin type-B Receptor 2 (EphB2) (AID 2283156). Put shortly:
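Compounds were first tested in duplicate at 25 uM, with hits rerun singly in concentration series up to 50 uM. Enzyme activity on fluorescent substrate was read at 1 h by mobility-shift separation, scored as signal loss relative to DMSO.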

Assay [2] concerns the target human Fibroblast Growth Factor Receptor 1 (FGFR1), FGFR1 (gene 2260) (UniProt P11362). The experiment in a line: NVS_ENZ_hFGFR1: NovaScreen (NVS) Enzymatic Assay for human Fibroblast Growth Factor Receptor 1 (FGFR1) (AID 2283159).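 Also: hits lower the signal so potencies describe inhibitors of the kinase.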 Put shortly: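 Cell-free recombinant kinase with fluorescent substrate, product separated by electrophoretic mobility shift; read 1 hour after dosing, loss of signal relative to DMSO. Initial screen in duplicate at 25 uM, actives followed in concentration series.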

The target in assay [3] is Histone deacetylase 3 (Homo sapiens) (UniProt O15379). The experiment in a line: NVS_ENZ_hHDAC3: NovaScreen (NVS) Enzymatic Assay for human Histone Deacetylase 3 (HDAC3) (AID 2283163). The method, boiled down:
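Cell-free enzyme format: loss of fluorescent product after mobility-shift separation, 1 h incubation, recombinant human HDAC3. Single 25 uM duplicate screen first, then concentration series to a 50 uM top for hits; DMSO as baseline.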

For assay [4], the target named is human FYN Proto-Oncogene, Src family Tyrosine Kinase (Fyn), FYN (gene 2534) (UniProt P06241). The experiment in a line: NVS_ENZ_hFyn: NovaScreen (NVS) Enzymatic Assay for human FYN Proto-Oncogene, Src family Tyrosine Kinase (Fyn) (AID 2283161). Put shortly:
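Cell-free kinase activity read by fluorescence after mobility-shift separation of substrate and product, 1 h post-dose. Initial single concentration 25 uM in duplicate, then concentration-response follow-up; DMSO baseline.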

Assay [5] has as its target human Janus Kinase 2 (Jak2), JAK2 (gene 3717) (UniProt O60674). The experiment in a line: NVS_ENZ_hJak2: NovaScreen (NVS) Enzymatic Assay for human Janus Kinase 2 (Jak2) (AID 2283169). The method, boiled down: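 Single-point duplicate screen at 25 uM, with hits run in concentration series to a 50 uM top dose. Substrate-product separation by mobility shift with fluorescence detection, 1 h post-dosing; DMSO baseline.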

Sequence of Histone deacetylase 3 (Homo sapiens) (O15379 whole entry, looked up): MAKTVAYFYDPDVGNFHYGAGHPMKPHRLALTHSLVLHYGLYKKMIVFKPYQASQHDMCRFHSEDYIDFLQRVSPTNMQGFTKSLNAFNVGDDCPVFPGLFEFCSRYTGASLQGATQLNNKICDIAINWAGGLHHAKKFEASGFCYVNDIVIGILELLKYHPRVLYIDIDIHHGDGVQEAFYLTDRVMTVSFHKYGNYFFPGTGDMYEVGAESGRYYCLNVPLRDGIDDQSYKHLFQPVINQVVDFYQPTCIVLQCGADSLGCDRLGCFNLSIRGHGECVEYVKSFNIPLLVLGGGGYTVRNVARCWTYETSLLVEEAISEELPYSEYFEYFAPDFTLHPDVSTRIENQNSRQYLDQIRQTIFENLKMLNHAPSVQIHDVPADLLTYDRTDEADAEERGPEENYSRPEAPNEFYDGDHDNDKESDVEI
Sequence of human Ephrin type-B Receptor 2 (EphB2), EPHB2 (gene 2048) (P29323 whole entry, looked up): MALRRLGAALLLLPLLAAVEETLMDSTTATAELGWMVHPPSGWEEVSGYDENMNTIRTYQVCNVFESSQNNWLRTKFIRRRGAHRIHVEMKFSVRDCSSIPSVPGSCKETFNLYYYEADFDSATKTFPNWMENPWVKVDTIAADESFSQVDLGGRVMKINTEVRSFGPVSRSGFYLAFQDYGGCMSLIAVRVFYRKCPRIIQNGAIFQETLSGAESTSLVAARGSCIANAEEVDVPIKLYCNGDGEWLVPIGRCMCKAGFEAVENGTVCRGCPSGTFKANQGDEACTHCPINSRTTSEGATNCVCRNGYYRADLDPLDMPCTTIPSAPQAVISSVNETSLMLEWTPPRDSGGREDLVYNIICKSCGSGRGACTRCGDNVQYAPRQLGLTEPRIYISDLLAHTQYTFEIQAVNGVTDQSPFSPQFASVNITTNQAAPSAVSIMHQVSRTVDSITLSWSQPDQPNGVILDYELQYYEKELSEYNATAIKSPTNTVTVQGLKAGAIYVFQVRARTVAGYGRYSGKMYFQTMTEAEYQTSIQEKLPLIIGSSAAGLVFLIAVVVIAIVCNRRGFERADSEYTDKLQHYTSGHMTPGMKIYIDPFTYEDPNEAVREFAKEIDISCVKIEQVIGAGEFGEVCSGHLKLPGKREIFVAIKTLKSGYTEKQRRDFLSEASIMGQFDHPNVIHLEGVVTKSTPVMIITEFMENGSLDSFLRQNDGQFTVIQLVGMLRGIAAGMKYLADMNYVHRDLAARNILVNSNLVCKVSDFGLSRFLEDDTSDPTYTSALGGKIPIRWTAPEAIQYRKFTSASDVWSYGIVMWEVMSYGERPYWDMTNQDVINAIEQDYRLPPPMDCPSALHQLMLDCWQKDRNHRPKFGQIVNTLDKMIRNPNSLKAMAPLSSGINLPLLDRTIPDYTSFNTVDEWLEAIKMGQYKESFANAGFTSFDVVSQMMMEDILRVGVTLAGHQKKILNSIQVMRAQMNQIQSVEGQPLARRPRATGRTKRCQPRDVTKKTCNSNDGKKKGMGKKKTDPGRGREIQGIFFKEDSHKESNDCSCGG
Sequence of human FYN Proto-Oncogene, Src family Tyrosine Kinase (Fyn), FYN (gene 2534) (P06241 whole entry, looked up): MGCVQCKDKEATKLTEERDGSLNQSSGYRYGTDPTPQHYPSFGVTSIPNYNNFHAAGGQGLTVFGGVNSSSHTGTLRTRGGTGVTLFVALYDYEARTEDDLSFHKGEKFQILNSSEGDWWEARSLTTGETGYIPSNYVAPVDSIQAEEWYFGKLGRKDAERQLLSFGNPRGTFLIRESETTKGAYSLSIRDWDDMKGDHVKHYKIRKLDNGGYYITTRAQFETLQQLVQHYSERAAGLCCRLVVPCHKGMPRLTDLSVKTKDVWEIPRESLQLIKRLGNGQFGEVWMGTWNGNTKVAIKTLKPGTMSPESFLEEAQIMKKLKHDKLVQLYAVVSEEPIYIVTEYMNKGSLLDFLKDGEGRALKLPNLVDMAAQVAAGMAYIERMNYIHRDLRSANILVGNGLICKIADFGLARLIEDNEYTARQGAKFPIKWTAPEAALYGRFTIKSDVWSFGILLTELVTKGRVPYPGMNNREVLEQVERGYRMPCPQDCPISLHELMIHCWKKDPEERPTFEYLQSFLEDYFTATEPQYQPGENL
Sequence of human Fibroblast Growth Factor Receptor 1 (FGFR1), FGFR1 (gene 2260) (P11362 whole entry, looked up): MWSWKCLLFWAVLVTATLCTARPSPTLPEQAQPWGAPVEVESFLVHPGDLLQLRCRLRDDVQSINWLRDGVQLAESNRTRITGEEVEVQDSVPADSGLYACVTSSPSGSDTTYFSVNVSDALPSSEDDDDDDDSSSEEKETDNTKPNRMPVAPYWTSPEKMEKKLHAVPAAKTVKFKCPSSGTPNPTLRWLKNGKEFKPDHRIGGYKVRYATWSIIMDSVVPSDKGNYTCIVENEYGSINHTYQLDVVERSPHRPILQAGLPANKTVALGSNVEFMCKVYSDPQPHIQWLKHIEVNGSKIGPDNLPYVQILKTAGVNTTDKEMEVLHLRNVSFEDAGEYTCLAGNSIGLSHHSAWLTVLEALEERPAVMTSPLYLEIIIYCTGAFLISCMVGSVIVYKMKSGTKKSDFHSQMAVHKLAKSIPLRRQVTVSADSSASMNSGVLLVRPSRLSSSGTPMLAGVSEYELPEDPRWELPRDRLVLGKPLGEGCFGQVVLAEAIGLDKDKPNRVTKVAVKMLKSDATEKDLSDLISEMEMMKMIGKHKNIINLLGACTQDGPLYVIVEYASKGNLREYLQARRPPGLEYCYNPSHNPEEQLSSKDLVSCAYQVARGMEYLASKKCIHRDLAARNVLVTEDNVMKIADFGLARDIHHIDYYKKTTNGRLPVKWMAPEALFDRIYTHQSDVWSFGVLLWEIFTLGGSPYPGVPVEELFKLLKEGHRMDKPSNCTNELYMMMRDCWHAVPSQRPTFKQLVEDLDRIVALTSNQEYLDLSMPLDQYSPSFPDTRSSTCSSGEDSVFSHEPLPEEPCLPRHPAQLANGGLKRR
Sequence of human Janus Kinase 2 (Jak2), JAK2 (gene 3717) (O60674 whole entry, looked up): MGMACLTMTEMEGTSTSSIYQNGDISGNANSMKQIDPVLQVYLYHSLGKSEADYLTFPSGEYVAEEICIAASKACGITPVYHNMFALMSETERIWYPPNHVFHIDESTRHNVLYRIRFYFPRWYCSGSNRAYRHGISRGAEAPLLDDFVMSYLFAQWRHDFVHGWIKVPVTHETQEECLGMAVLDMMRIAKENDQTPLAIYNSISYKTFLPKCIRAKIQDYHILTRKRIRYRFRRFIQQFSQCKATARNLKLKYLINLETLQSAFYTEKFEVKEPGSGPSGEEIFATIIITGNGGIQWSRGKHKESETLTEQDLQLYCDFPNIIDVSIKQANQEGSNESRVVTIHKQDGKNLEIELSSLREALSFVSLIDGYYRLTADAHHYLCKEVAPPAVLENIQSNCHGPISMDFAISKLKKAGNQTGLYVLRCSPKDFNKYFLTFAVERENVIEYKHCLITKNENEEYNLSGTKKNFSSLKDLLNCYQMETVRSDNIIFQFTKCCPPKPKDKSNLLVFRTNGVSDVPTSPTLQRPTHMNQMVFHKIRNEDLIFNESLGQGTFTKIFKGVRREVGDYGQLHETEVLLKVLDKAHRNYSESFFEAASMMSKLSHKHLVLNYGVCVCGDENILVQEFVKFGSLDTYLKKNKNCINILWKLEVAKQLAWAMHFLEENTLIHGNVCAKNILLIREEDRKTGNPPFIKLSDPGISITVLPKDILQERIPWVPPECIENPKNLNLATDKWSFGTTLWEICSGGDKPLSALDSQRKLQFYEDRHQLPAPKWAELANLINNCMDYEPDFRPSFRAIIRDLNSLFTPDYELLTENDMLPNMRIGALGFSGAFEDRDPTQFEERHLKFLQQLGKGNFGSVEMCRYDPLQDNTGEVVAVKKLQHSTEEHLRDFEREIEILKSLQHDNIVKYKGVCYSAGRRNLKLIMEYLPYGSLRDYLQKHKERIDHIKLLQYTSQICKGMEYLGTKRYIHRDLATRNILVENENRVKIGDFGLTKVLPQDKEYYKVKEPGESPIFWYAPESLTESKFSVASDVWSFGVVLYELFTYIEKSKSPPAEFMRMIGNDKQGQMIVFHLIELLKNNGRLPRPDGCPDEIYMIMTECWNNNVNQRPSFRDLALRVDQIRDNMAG

In the case of `O=C(O)C(Cl)(Cl)Cl`, in assay [1], the compound was classed as inactive.

Take `CC(=O)[O][Hg][c]1ccccc1`: the values for the AC50 in assay [2] and in assay [3] were 33.4 µM (active) and 9.74 µM (active), respectively.

Regarding `NC(=O)O`, in assay [4], the outcome was inactive.

Take `O=[N+]([O-])c1ccc(O)c([N+](=O)[O-])c1`: in assay [3], the call was inactive.

As for `Cn1sc(Cl)cc1=O`, the result in assay [5] was inactive.
